# In the library only some 21% were active in any assay of this set; here they are far more common.
# Pf growth 96h: inhibits malaria parasite growth, 96 h; P. falciparum luciferase reporter growth, 96 h; Potency, µM (series often up to 28.7 µM), for the others: top-dose activity change, negative = inhibition, usual class: inhibitors; 320,000 compounds, 6.9% hits; AID 504834; note: potency is the fitted concentration of half-maximal effect; % is set by controls: 0 for no effect and ±100 for the full control effect
#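 Parasite growth measured via integrated firefly luciferase reporter in P. falciparum. Infected erythrocytes at 2% hematocrit, 0.05% parasitemia final were treated 96 hours at 37 C under 5% CO2, and luminescence was read.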
# Cycloheximide cs: affects cycloheximide protein synthesis inhibition readout, counter-screen. cell reporter, cycloheximide protein synthesis inhibition counterscreen. max response, %. 300,000 compounds, 12% hits. AID 2314; in the data active = max response mostly above about 13%, no sharp cut-off; inactive = mostly below about 14%; note: read at 38.3 µM for the half of the compounds with a filed dose; 0% is about no effect
# SARS PLP yeast: SARS-CoV PLP inhibition in yeast. S. cerevisiae expressing SARS-CoV PLpro, growth rescue. 330,000 compounds, 0.19% hits. Potency, µM (highest dose often 32.9 µM), for the others: at the highest dose activity, positive = growth rescue, most hits filed as activators. AID 485353; calls by dose curve; note: potency is the fitted concentration of half-maximal effect; 0% is about no effect; nearly all actives have a fitted effect of over 55% in size
# Shiga inhibitor: inhibitors of Shiga toxin in Vero cells; Vero cells, Shiga toxin protein synthesis inhibition reporter; inhibition, % at 38.7 µM; 290,000 compounds, 9.2% hits; AID 2315; in the data active = inhibition mostly above about 28%, no sharp cut-off; inactive = mostly below about 43%; note: 0% is about no effect
# NS1 inh: inhibitors of influenza NS1 protein function; AID 2326; 270,000 compounds, 0.4% hits; Potency, µM (titrated, usually from 46.1 µM), without a hit: top-dose activity, positive = more growth; calls by dose curve; note: potency is the fitted concentration of half-maximal effect; actives are rising curves; nearly all actives have a fitted effect of over 50% in size
#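 S. cerevisiae expressing influenza A NS1, grown in glucose, washed, then diluted 1:100 into pH 6.0 -URA galactose medium with 23 nl compound. Growth recovery read as OD600; NS1-free strain serves as control.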
# Pf growth 48h: P. falciparum growth inhibition at 48 hours (one generation). Potency, µM (titrated, usually from 28.7 µM), for inactives: at the top dose activity change, negative = inhibition, hits mostly inhibitors. AID 504832. 310,000 compounds, 5.9% hits. P. falciparum luciferase growth in erythrocytes, 48 h; note: potency is the fitted concentration of half-maximal effect; % is set by controls: 0 for no effect and ±100 for the full control effect
#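 Growth was read as firefly luciferase luminescence after a 48 h, 37 C, 5% CO2 exposure of compounds to reporter-bearing P. falciparum cultures (0.1% parasitemia, 2% hematocrit final) in Albumax-supplemented RPMI 1640.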
# Starred values were filed as active, the others as inactive; ? = inconclusive; · = no result given. Unless noted, calls come from the whole dose curve; as a rule, active = well fitted inhibition curve with a large enough effect; inconclusive = small, poorly fitted or top-dose-only effect, or another doubt; inactive = no such curve, though single readings can be large or run the other way.
SMILES,Pf growth 96h,Cycloheximide cs,SARS PLP yeast,Shiga inhibitor,NS1 inh,Pf growth 48h
COc1ccc([C@@H]2[C@@H]3C(=O)N(C(C)(C)C)C(=O)[C@@H]3[C@]3(CC(C)C)C(=O)N(c4cccc(Br)c4)C(=O)N23)cc1,3.7µM*,-4,0%,-10,13%,?
O=C(CSc1nc2ccccc2o1)Nc1nc(-c2ccccc2)c(-c2ccccc2)s1,-18%,-6,15%,-4,3%,-4%
Cc1ccc(NC(=O)CN(c2cc(C)cc(C)c2)S(=O)(=O)c2c(C)noc2C)nc1,?,2,-20%,22,-19%,·
CCC(=O)Nc1cc(-c2cc3ccccc3oc2=O)ccc1OC,2.9µM*,7,-1%,24,-12%,85%
CCn1c(SCc2ccccc2)nnc1C1CCN(S(=O)(=O)c2ccc(OC)cc2)CC1,?,7,2%,-1,-14%,?
Cc1noc(C)c1-c1ccc2ncnc(NCC3CCN(C)CC3)c2c1,·,28,·,21,·,·
COCCCNC(=O)CCc1c(C)nc2c(-c3ccc(F)cc3)c(C)nn2c1C,?,1,-2%,52,-7%,?
COc1ccccc1NC(=S)NC(NC(=O)C(C)C)C(Cl)(Cl)Cl (stereo not given),12%,1,1%,-10,1%,7.4µM*
COc1ccc(-c2[nH]ncc2CN2CCCN(c3ccccc3)CC2)c(F)c1,2%,-2,0%,-3,6%,3%
CCOC(=O)N1CCN(S(=O)(=O)c2ccc(F)c(C(=O)Nc3ccc(C)c(Cl)c3)c2)CC1,-3%,-5,-26%,-11,27%,13µM*
CCC(c1nnnn1Cc1cccs1)N1CCN(c2nc3ccccc3s2)CC1 (stereo not given),?,-3,-7%,12,4%,9.3µM*
COc1cc(S(=O)(=O)N2CCOCC2)cc(C(=O)OCC(=O)NC2CCCCC2)c1OC,?,·,9%,·,·,?
Fc1cccc(Cl)c1CNc1ccc(N2CCCC2)cc1,23%,29*,0%,22,5%,?
Cc1ccccc1CN(C)CC(=O)Nc1c(C)cccc1C(C)C,0%,-8,-2%,-15,·,-27%
COC(=O)C1CCN(C(=O)c2sc3nc(-c4ccc(F)cc4)cn3c2C)CC1,?,16*,-1%,37*,-9%,-27%
O=[N+]([O-])c1ccc(/C=N/Nc2nc(N3CCOCC3)nc(N3CCOCC3)n2)cc1,-3%,-1,0%,5,0%,-8%
O=C(O)Cn1cc(C(=O)C2CC2)c2ccccc21,·,-3,1%,-15,0%,-20%
COc1ccc([C@H]2CC(=O)C=C(c3cc(C(F)(F)F)cc(C(F)(F)F)c3)C2)cc1,-88%,·,-7%,·,·,?
CSc1ccccc1NC(=S)NCc1ccc(Cl)cc1,?,37*,15%,151*,-17%,-5%
CCOC(=O)N1CCN(CCC(=O)Nc2ccc(F)c(F)c2)CC1,15µM*,-3,-3%,32,2%,?
COc1ccc(/C=C/C(=O)C2(O)CCCCC2)cc1,-9%,19*,-1%,47*,-7%,0%
C[C@@H](C(=O)NCCc1c[nH]c2ccccc12)[C@H]1C[C@]1(C)[C@H](NC(=O)OCc1ccccc1)c1ccccc1,9.3µM*,-2,1%,-13,28%,13µM*
COc1cccc(C(=O)Nc2ccc(-c3nnc(-c4ccco4)o3)cc2)c1,?,17*,2%,57,1%,4.7µM*
c1ccc(C2CCCN(Cc3nc(CC4CC4)no3)CC2)cc1 (stereo not given),27%,16*,-1%,53*,-1%,?
O=C(Nc1ccc2oc(-c3ccc(F)cc3)nc2c1)c1ccccc1F,-30%,29,5%,39*,5%,42%
SMILES,Pf growth 96h,Cycloheximide cs,SARS PLP yeast,Shiga inhibitor,NS1 inh,Pf growth 48h
COc1ccccc1NC(=O)Nc1ccc2c(c1)nc(C)n2C,0%,28*,-1%,31,2%,-46%
C=CCN1C(=O)CSC1=Nc1cccc(O)c1,·,-4,-1%,-13,7%,6%
Nc1c(C(=O)Nc2ccc3c(c2)OCCO3)nnn1Cc1cccc(F)c1,43%,·,10%,·,·,31%
Cc1nnc(NC(=O)CSc2ccccn2)s1,13µM*,1,-2%,21,0%,7%
COc1cccc(CC(=O)Nc2ccc(S(=O)(=O)N3CCCCC3)cc2)c1,·,·,0%,·,·,·
Cc1ccc(N2C(=O)CSC2c2cccs2)cc1 (stereo not given),0.17µM*,-4,3%,3,-5%,0%
CCc1ccc(NC(=O)C2CCN(S(=O)(=O)c3c(C)noc3/C=C/N(C)C)CC2)cc1,?,-2,-1%,2,18%,?
Cc1cc(C)c(C#N)c(SCc2nc3ccccc3[nH]2)n1,-68%,36*,-5%,94*,-60%,·
CC(NC(=O)c1cccc(S(=O)(=O)N2CCCCCC2)c1)c1ccccc1 (stereo not given),?,·,-1%,·,·,?
Cc1ccc(NC(=O)CN(C)C(=O)/C=C/c2ccc3c(c2)OCO3)cc1,-13%,·,3%,·,·,-5%
CCc1ccc(C(=O)OCC(=O)NC2CCCC2)cc1,-11%,30*,1%,45,7%,28%
CC(NC(=O)c1ccco1)C1COc2ccccc2O1 (stereo not given),10µM*,-4,-6%,-13,10%,·
COC(=O)C1=C(C)NC(C)=C(C(=O)OC(C)C)C1c1cccc2nonc12 (stereo not given),·,-1,0%,-1,·,·
C=C(CC)C(=O)c1ccc(OCC(=O)O)c(Cl)c1Cl,15µM*,-3,-37%,-7,-56%,?
CNC(=O)COc1ccc2oc3c(c2c1)CCCC3,24%,9,1%,19,-13%,17%
CCC(CO)Oc1cc(NCc2ccccc2F)c2ncn(C(C)C)c2c1 (stereo not given),4.7µM*,·,-2%,·,·,5.2µM*
CCc1ccc(C(=O)CN(C#N)c2nc(C)cc(C)n2)cc1,?,4,-3%,25,-31%,0%
O=C(Nc1ccc(OC(F)(F)F)cc1)c1ccc2ccccc2n1,60%,42*,-2%,55,-4%,70%
Cc1ccc(Nc2nc(N)nc(CSCCO)n2)cc1,64%,31*,1%,60*,2%,110%
O=C(CCN1C(=O)c2cccc3cccc(c23)C1=O)N1CCOCC1,?,26*,1%,94*,·,204%
CCOC(=O)C1CCCN(C(=O)c2sc3nc(-c4ccc(OC)cc4)cn3c2C)C1 (stereo not given),-16%,-2,-2%,13,-2%,13µM*
COc1ccc(-c2sc(Nc3ccc(F)c(F)c3F)nc2CCC(=O)NN)cc1,?,42*,0%,100*,24%,?
CC(=O)n1c2ccccc2c2c(C#N)c(N3CCCCC3)sc21,·,·,·,·,0%,·
O=C(Nc1cnn(Cc2ccc(F)cc2)c1)c1cnccn1,?,17*,2%,13,-1%,24%
CC(Nc1c[nH]c(=O)[nH]c1=O)c1ccccc1 (stereo not given),0%,-4,-2%,-4,26%,24%

# Screening results deposited in PubChem by National Center for Advancing Translational Sciences (NCATS).
